Source: the antibiotic and cytotoxicity screens of Wong et al. (2023)
Screen size: about 39,000 compounds; about 3,300 (8.5%) were called active. Many of the other results were omitted from the sample, so actives are more common in it than they were.

The compounds below were run on HepG2 (assay: cytotoxicity call (relative viability < 0.9)). Settings: 10 µM.
With `C[C@H](CO)N1C[C@H](C)[C@@H](CN(C)S(=O)(=O)c2cn(C)cn2)Oc2ccc(NC(=O)Cc3cn(C)c4ccccc34)cc2C1=O` the cytotoxicity call was “inactive”.
`COc1ccc(NC(=O)Nc2cccc3c2O[C@H](CN(C)Cc2ccc(-c4ccccc4)cc2)[C@@H](C)CN([C@H](C)CO)C3=O)cc1` was tested, and the cytotoxicity call was “inactive”.
`COCN(C#N)c1nc(N(C)C)nc(N(C)C)n1` was tested, and the cytotoxicity call was “inactive”.
`Cc1ccc(S(=O)(=O)N(C)C[C@H]2Oc3ccc(NC(=O)CCCN(C)C)cc3C(=O)N([C@H](C)CO)C[C@H]2C)cc1` was tested, and the cytotoxicity call was “inactive”.
`C[C@@H]1CN([C@H](C)CO)C(=O)Cc2cc(NC(=O)NC3CCCCC3)ccc2O[C@@H]1CN(C)Cc1ccc(Oc2ccccc2)cc1` was tested, and the cytotoxicity call was “active”.
`O=C(C[C@@H]1C[C@@H]2c3cc(NC(=O)Nc4ccc(C(F)(F)F)cc4)ccc3O[C@@H]2[C@H](CO)O1)NC1CCCCC1` was tested, and the cytotoxicity call was “active”.
`C[C@H](CO)N1C[C@H](C)[C@@H](CN(C)Cc2ccc(-c3ccccc3)cc2)OCc2ccccc2-c2c(n(C)c3ccccc23)C1=O` was tested, and the cytotoxicity call was “inactive”.
In the case of `C[C@@H]1CN([C@@H](C)CO)C(=O)c2cccc(NC(=O)Nc3cccc4ccccc34)c2O[C@@H]1CN(C)Cc1ccc(C(=O)Nc2ccccc2N)cc1`, the cytotoxicity call is reported as “inactive”.
`O=C(C[C@H]1CC[C@H]2[C@@H](COC[C@@H](O)CN2S(=O)(=O)c2cccc(F)c2)O1)NCc1ccc2c(c1)OCO2` was tested, and the cytotoxicity call was “inactive”.
For `O=C(C[C@@H]1CC[C@H]2[C@@H](COC[C@@H](O)CN2S(=O)(=O)c2ccc(Cl)cc2)O1)N[C@H]1CCN(Cc2ccccc2)C1`, the cytotoxicity call was “inactive”.
With `C[C@H]1CN([C@@H](C)CO)C(=O)Cc2cc(NC(=O)Nc3ccccc3)ccc2O[C@H]1CN(C)Cc1ccc(Cl)c(Cl)c1` the cytotoxicity call was “active”.
`Cc1noc(C)c1NC(=O)Nc1ccc2c(c1)C(=O)N([C@@H](C)CO)C[C@@H](C)[C@H](CN(C)C(=O)Nc1ccc(F)cc1)OCCCC[C@H](C)O2` was tested, and the cytotoxicity call was “inactive”.
For `Cc1ccccc1-c1ccc2c(c1)O[C@H](CN(C)C(=O)Nc1ccc(C(F)(F)F)cc1)[C@H](C)CN([C@@H](C)CO)S2(=O)=O`, the cytotoxicity call was “active”.
`C[C@H](CO)N1C[C@H](C)[C@@H](CN(C)C(=O)Nc2ccc(F)cc2)OCCCC[C@H](C)Oc2ccc(NC(=O)NC3CCCCC3)cc2C1=O` was tested, and the cytotoxicity call was “inactive”.
For `C[C@@H]1CN([C@@H](C)CO)C(=O)c2cccc(NC(=O)CCCCCC(=O)Nc3ccccc3N)c2O[C@@H]1CN(C)S(=O)(=O)c1cn(C)cn1`, the cytotoxicity call was “inactive”.
With `C[C@@H]1CN([C@H](C)CO)C(=O)Cc2cc(NC(=O)Nc3ccc(C(F)(F)F)cc3)ccc2O[C@H]1CN(C)Cc1ccc2c(c1)OCO2` the cytotoxicity call was “inactive”.
`Nc1ccccc1C(=O)N[C@H]1CCCCNC1=O` was tested, and the cytotoxicity call was “inactive”.
For `CCNC(=O)c1cccc(NS(C)(=O)=O)c1`, the cytotoxicity call was “inactive”.
In the case of `COc1ccc(CN(C)C[C@@H]2OCCCC[C@@H](C)Oc3ccc(NC(=O)NC4CCCCC4)cc3C(=O)N([C@H](C)CO)C[C@@H]2C)cc1`, the cytotoxicity call is reported as “inactive”.
`Cc1noc(C)c1S(=O)(=O)Nc1ccc2c(c1)C(=O)N([C@H](C)CO)C[C@H](C)[C@@H](CN(C)C(=O)Nc1cccc3ccccc13)OCCCC[C@H](C)O2` was tested, and the cytotoxicity call was “active”.
With `c1ccc2c(CSc3nc4ccccc4o3)cccc2c1` the cytotoxicity call was “inactive”.
For `C[C@@H]1CN([C@@H](C)CO)S(=O)(=O)c2ccc(C#Cc3ccccc3)cc2O[C@H]1CN(C)C(=O)CN(C)C`, the cytotoxicity call was “inactive”.
In the case of `Cn1nc(CN2CCCC2=O)c2c1CNC2`, the cytotoxicity call is reported as “inactive”.
For `CCOC(=O)c1c(C)c(Cl)c(O)c(Cl)c1O`, the cytotoxicity call was “inactive”.
In the case of `COc1ccc(S(=O)(=O)Nc2ccc3c(c2)C(=O)N([C@H](C)CO)C[C@H](C)[C@@H](CN(C)C(=O)CCC(F)(F)F)OCCCC[C@H](C)O3)cc1`, the cytotoxicity call is reported as “inactive”.
`C[C@H]1CN([C@@H](C)CO)C(=O)c2cccc(NS(=O)(=O)c3cn(C)cn3)c2O[C@H]1CN(C)CC1CCCCC1` was tested, and the cytotoxicity call was “inactive”.
With `COc1ccc2c(c1)n(CCN)c(=O)n2C(=O)[C@@H]1C[C@H](C)CC[C@H]1C(C)C` the cytotoxicity call was “active”.
`C[C@@H]1CN([C@@H](C)CO)C(=O)c2cc(NC(=O)Cc3ccccc3)ccc2O[C@@H](C)CCCCO[C@@H]1CN(C)C(=O)C1CCCCC1` was tested, and the cytotoxicity call was “inactive”.
`CC(C)=CCC[C@](C)(O[C@@H]1O[C@H](CO[C@@H]2OC[C@@H](O)[C@H](O)[C@H]2O)[C@@H](O)[C@H](O)[C@H]1O)[C@H]1CC[C@]2(C)[C@@H]1[C@H](O)C[C@@H]1[C@@]3(C)CC[C@H](O[C@@H]4O[C@H](CO)[C@@H](O)[C@H](O)[C@H]4O)C(C)(C)[C@@H]3CC[C@]12C` was tested, and the cytotoxicity call was “inactive”.
For `CC1CCC2(OC1)OC1CC3C4CC=C5CC(O)CCC5(C)C4CCC3(C)C1C2C` (stereo not drawn), the cytotoxicity call was “inactive”.
`C[C@@H]1CCCCO[C@@H](CN(C)Cc2ccncc2)[C@H](C)CN([C@H](C)CO)C(=O)c2cc(NC(=O)Nc3ccc4c(c3)OCO4)ccc2O1` was tested, and the cytotoxicity call was “inactive”.
For `CNS(=O)(=O)c1cc(OC)ccc1OC`, the cytotoxicity call was “inactive”.
For `C[C@@H]1CCCCO[C@H](CN(C)Cc2ccccc2)[C@@H](C)CN([C@@H](C)CO)C(=O)c2cc(NC(=O)Cc3ccccc3)ccc2O1`, the cytotoxicity call was “active”.
With `Cc1ccc(-c2ccc3c(c2)O[C@@H](CN(C)C(=O)Nc2ccc(C(F)(F)F)cc2)[C@@H](C)CN([C@H](C)CO)S3(=O)=O)cc1` the cytotoxicity call was “active”.
For `Cc1noc(C)c1NC(=O)Nc1ccc2c(c1)C(=O)N([C@H](C)CO)C[C@H](C)[C@H](CN(C)S(=O)(=O)c1ccc(F)cc1)OCCCC[C@@H](C)O2`, the cytotoxicity call was “inactive”.
`C[C@@H]1CCCCO[C@@H](CN(C)S(=O)(=O)c2cn(C)cn2)[C@@H](C)CN([C@H](C)CO)C(=O)c2cc(NC(=O)c3ccncc3)ccc2O1` was tested, and the cytotoxicity call was “inactive”.
In the case of `COc1ccc(S(=O)(=O)Nc2cccc3c2O[C@H](CN(C)S(=O)(=O)c2ccccc2)[C@H](C)CN([C@@H](C)CO)C3=O)cc1`, the cytotoxicity call is reported as “inactive”.
In the case of `Cc1csc2sc(C(=O)Oc3ccc(Cl)cc3)c(C)c12`, the cytotoxicity call is reported as “inactive”.
In the case of `C[C@@H](N)c1cnn(-c2ccccc2F)c1`, the cytotoxicity call is reported as “inactive”.
`CO[C@H]1CN(C)C(=O)c2ccc(NS(=O)(=O)c3cn(C)cn3)cc2OC[C@H](C)N(CC2CC2)C[C@H]1C` was tested, and the cytotoxicity call was “inactive”.
`C[C@@H]1CN([C@@H](C)CO)S(=O)(=O)c2ccc(C#Cc3ccc(F)cc3)cc2O[C@H]1CN(C)S(=O)(=O)c1cn(C)cn1` was tested, and the cytotoxicity call was “inactive”.
In the case of `C[C@H]1CN([C@@H](C)CO)C(=O)c2cccc(NS(=O)(=O)c3ccc(F)cc3)c2O[C@H]1CN(C)C(=O)Nc1ccc(C(F)(F)F)cc1`, the cytotoxicity call is reported as “inactive”.
With `CCCc1cc(=O)nc(SCC(N)=O)[nH]1` the cytotoxicity call was “inactive”.
